Assay outcomes deposited in PubChem BioAssay by National Center for Advancing Translational Sciences (NCATS).
RORg inh: qHTS for inhibitors of ROR gamma transcriptional activity | Drosophila S2 Gal4-RORgamma UAS-luciferase reporter, 20 h | Potency, µM (doses to about 53.6 µM), without a hit: top-dose activity change, negative = inhibition, usual class: inhibitors | 5.4% of 310,000 active | AID 2551, 2010; note: potency is the fitted concentration of half-maximal effect; nearly all actives have a fitted effect of over 60% in size
Target sequence (P51450 whole entry, looked up, the tested form may be a part): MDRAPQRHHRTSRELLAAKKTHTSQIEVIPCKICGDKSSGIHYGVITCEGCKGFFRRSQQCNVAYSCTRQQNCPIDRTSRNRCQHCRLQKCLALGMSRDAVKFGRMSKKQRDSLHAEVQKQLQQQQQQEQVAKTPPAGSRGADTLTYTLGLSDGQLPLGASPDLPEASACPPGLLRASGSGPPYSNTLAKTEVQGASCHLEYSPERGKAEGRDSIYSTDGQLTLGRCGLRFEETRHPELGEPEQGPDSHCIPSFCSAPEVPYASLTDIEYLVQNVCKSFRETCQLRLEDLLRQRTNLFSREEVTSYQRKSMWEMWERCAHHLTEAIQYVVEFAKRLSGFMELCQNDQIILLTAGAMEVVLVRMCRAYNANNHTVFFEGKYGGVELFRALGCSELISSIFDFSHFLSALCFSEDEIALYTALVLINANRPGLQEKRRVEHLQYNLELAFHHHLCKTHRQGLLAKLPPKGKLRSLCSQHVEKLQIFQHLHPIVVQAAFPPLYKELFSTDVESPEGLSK
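Drosophila S2 cells stably expressing Gal4-DBD/mouse RORγ fusion under metallothionein promoter plus UAS-luciferase; compound 1 h, then 700 uM CuSO4 induction for 20 h at ambient temperature; inhibition read as reduced luminescence.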
B2AR arrestin: qHTS assay of beta-arrestin-biased ligands of beta2-adrenergic receptor; Potency, µM (titrated, usually from 46.1 µM), without a hit: at the top dose activation, hits mostly activators; 0.02% of 330,000 active; AID 492947, 2010; Beta-2 adrenergic receptor (Homo sapiens), P07550; beta-arrestin recruitment to beta2AR, cell-based reporter;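 note: potency is the fitted concentration of half-maximal effect; 0% = DMSO controls and full agonism = EC100 isoproterenol or metaproterenol; nearly all actives have a fitted effect of over 65% in size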
Gal4-VP16 FLuc: VP16 counterscreen qHTS for inhibitors of ROR gamma transcriptional activity; Potency, µM (highest dose often 53.6 µM), inactives show at the highest dose activity, negative = inhibition, hits mostly inhibitors; Drosophila S2 Gal4-VP16 UAS-luciferase, luminescence, 20 h; AID 2546, 2010; 3.5% of 310,000 active;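 note: Gal4-VP16 expression switched on by copper sulfate through the metallothionein promoter; potency is the fitted concentration of half-maximal effect; nearly all actives have a fitted effect of over 50% in size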
TSHR antag: Antagonists of the Thyroid Stimulating Hormone Receptor: HTS campaign. AID 504810, 2011. 0.2% of 330,000 active. TSHR-expressing cells, TSH-stimulated cAMP HTRF, 2 h; hits give low values. activity change, negative = inhibition, % at 11.5 µM. Thyrotropin receptor (Homo sapiens), P16473;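 active = activity change below a set negative limit, meaning inhibition stronger than a set level, cut at about -70% in these data; inconclusive = activity change between two set negative limits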
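Competitive HTRF cAMP read-out (cryptate anti-cAMP antibody, cAMP-d2; 30 min, room temperature) in freshly harvested TSHR cells. Compounds added before TSH at EC80 (4nM final), followed by 2 hours' incubation at 37 deg C.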
ELG1 repair inh: qHTS screen for small molecules that inhibit ELG1-dependent DNA repair in human embryonic kidney (HEK293T) cells expressing luciferase-tagged ELG1; HEK293T ELG1-luciferase reporter, luminescence, 16 h; DNA damage induced by 5-fluorouridine; Potency, µM (titrated, usually from 46.1 µM), for inactives: top-dose activity change, negative = inhibition, most hits filed as inhibitors; 2.3% of 330,000 active; AID 504467, 2011; note: potency is the fitted concentration of half-maximal effect; nearly all actives have a fitted effect of over 55% in size
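Reporter activity after DNA damage by 5-fluorouridine is monitored. Compound-treated cells incubate 16 hr at 37 °C, then ONE-Glo is added for 30 min before luminescence reading.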
Numbers without * were called inactive; ? = inconclusive; nt = no result shown; [ ] = dose if it differs, or a comment. This is a sample that favours compounds with a hit; in the whole collection about 7.5% have one here. Unless noted, calls come from the whole dose curve; as a rule, active = well fitted curve in the direction sought with a large enough effect; inconclusive = small, poorly fitted or top-dose-only effect, or another doubt; inactive = no such curve, though single readings can be large; an effect the other way counts as inactive or inconclusive. Unless noted, % is set by controls: 0 for no effect and ±100 for the full control effect.

SMILES	RORg inh	B2AR arrestin	Gal4-VP16 FLuc	TSHR antag	ELG1 repair inh
CC(=O)Nc1ccc(C)c(NC(=S)Nc2ccc(F)cc2)c1	-18.6%	-0.8%	7.2%	10.5	-10.1%
CCCCCCCCCCC(=O)NNC(=O)c1c(O)c2ccccc2n(CC)c1=O	2.1%	-1.2%	-6.6%	-8.8	-8.3%
Cc1cccc(NC(c2ccc(C)s2)c2ccc3ccc(C)nc3c2O)n1 (centres undefined)	10µM*	0.1%	5.01µM*	-17.3	?
CCOC(=O)c1ccc(-n2c(CCC(=O)O)ccc2-c2ccc(F)cc2)cc1	5.4%	-0.8%	2.1%	-7.8	-13.9%
COc1ccc2[nH]c(=O)c(CN(CC3CCCO3)C(=S)Nc3ccccc3)cc2c1 (centres undefined)	-8.6%	0.0%	-18.8%	0.9	-2.4%
COc1cccc(-c2c(C(=O)N/N=C/c3ccncc3)nnn2-c2nonc2N)c1	16.8%	0.3%	11.4%	-7.6	-0.4%
CCOC(=O)n1ccn(C)c1=S	-24.6%	nt	-0.5%	nt	nt
C=C(C(C)=O)C(O)/C=C/c1ccco1 (centres undefined)	-18.0%	nt	-9.3%	nt	nt
O=C1C=C(c2cccc3c2sc2ccccc23)C[C@@H](c2ccc(F)cc2)C1	nt	0.1%	nt	10.8	13µM*
Cc1cc(C)c(S(=O)(=O)/N=C2/C=C(SCC(=O)O)C(=O)c3ccccc32)cc1C	-17.9%	0.0%	?	-10.7	?
CCCCCCCCCCCCCCCC(=O)OC(CO)CO	-19.7%	nt	-4.9%	nt	nt
COCCn1c(SCC(=O)/C=C2\N(C)c3ccccc3C2(C)C)nnc1-c1ccncc1	?	-0.1%	?	9.8	20.6µM*
O=C(N/N=C/c1cn(-c2ccccc2)nc1-c1ccc(F)cc1)c1ccc2c(c1)OCO2	2.24µM*	-0.6%	?	-7.3	?
CCOc1ccc(NC(=O)N(Cc2ccc(C)cc2)Cc2ccccn2)cc1	4.9%	0.4%	0.3%	-2.5	-14.5%
Cc1ccccc1NC(=S)NC(=O)c1cncc(Br)c1	?	-0.5%	?	8.9	-17.8%
NC(=S)N/N=C/c1cccc(Br)c1	5.62µM*	-0.3%	?	-2.1	6.2%
CCOc1ccc2nc(SC3CC(=O)N(c4ccc(OC)cc4)C3=O)sc2c1 (centres undefined)	15.8µM*	0.4%	?	-0.5	?
COCCN=c1scc(-c2ccc3c(c2)NC(=O)CO3)n1/N=C(\C)c1ccc(O)cc1	?	-0.3%	?	-15.1	18.3µM*
COc1ccccc1N1CCN(Cc2cc(=O)c(OCC(=O)NC(C)C)co2)CC1	-8.9%	-0.2%	-6.2%	-7.3	-0.6%
CCCCN1CCCC1CNC(=O)c1cc(C#N)c2ccccc2c1OC (centres undefined)	2.9%	-0.1%	-2.2%	5.1	nt
Cc1ccccc1N1CCN(C2CCCN(C(=O)c3cnsn3)C2)CC1 (centres undefined)	-13.9%	0.6%	-1.4%	-105.4*	11.0%
Clc1ccc(-c2noc(CN(Cc3ccccn3)CC3CCCO3)n2)cc1 (centres undefined)	3.98µM*	0.1%	-26.1%	-17.9	-17.3%
COc1cc(NC(=O)c2csc(N)n2)cc(C(=O)Nc2cccc(C(F)(F)F)c2)c1	5.6%	-0.5%	9.4%	-1.5	23.1µM*
CCn1c(=O)c(C(=O)NCc2ccc(OC)cc2)c(O)c2ccccc21	-12.3%	0.2%	?	5.9	-8.7%
CCCCN1CCCC[C@H]1C(=O)Nc1c(C)cccc1C	0.3%	nt	-0.7%	nt	nt
SMILES	RORg inh	B2AR arrestin	Gal4-VP16 FLuc	TSHR antag	ELG1 repair inh
CCN(CC)S(=O)(=O)c1ccc(N2CCOCC2)c(NC(=O)COc2ccccc2C#N)c1	12.7%	-0.7%	5.6%	28.0	9.2µM*
Oc1c(C(c2ccccn2)N2CCCCC2)cc(Cl)c2cccnc12 (centres undefined)	2.82µM*	?	?	-10.6	?
CC(C)(C)NC(=O)CSc1nc2ccc(NC(=O)CSc3nnnn3Cc3ccccc3)cc2s1	-41.0%	-0.1%	11.2µM*	-36.1	2.91µM*
COc1ccc(-c2noc(CCC(=O)Nc3cccnc3)n2)cc1	?	0.5%	-11.0%	-0.3	14.7%
COc1ccc(CNc2nc(-c3ccc(C(=O)N(C)C)cc3)nc3ccccc23)c(OC)c1	?	nt	-4.9%	nt	nt
S=C(Nc1cccc2ccccc12)NN1CCOCC1	11.2µM*	0.5%	?	3.9	0.3%
Cc1nnc(N(Cc2ccco2)C(=O)c2cccc(C#N)c2)s1	12.6µM*	-2.1%	0.9%	20.0	8.1%
C=CCNc1nnc(SC2CC(=O)N(c3ccc(OC)cc3)C2=O)s1 (centres undefined)	4.47µM*	0.0%	12.6µM*	-0.2	9.4%
CC(C)(C)N(Cc1ccccc1)C(=O)COC(=O)C1CCN(c2ccc(C(F)(F)F)cn2)CC1	nt	-0.2%	nt	-37.5	12.3%
COc1cc(OC)c(OC)cc1CNC(=O)c1ccc(COc2ccccc2)cc1	?	-1.1%	10.2%	-10.7	10.3µM*
Cn1c2ccccc2c2cc(/C=N/NC(=O)c3ccc(N)cc3)ccc21	-3.4%	-0.2%	-19.0%	-6.6	?
CCOc1ccccc1NC(=S)NC(=O)C1CCCCC1	5.62µM*	4.4%	6.31µM*	-6.7	-19.3%
COc1ccc(-c2noc(CN3CCCCC3c3nccn3C)n2)cc1 (centres undefined)	3.55µM*	-0.1%	?	10.4	-0.1%
c1ccc(-c2noc(-c3ccc4c(c3)OCO4)n2)nc1	3.16µM*	-0.5%	3.16µM*	1.3	?
CSCc1cc(N(C)C)nc(SCc2ccc(Cl)c(Cl)c2)n1	11.2µM*	0.2%	?	-15.9	-7.7%
COC(=O)c1sc(N)c(C(=O)OC)c1COC(=O)CCNS(=O)(=O)c1ccc(C)cc1	18.3%	-0.7%	-4.6%	-0.8	10.3µM*
FC(F)(F)c1cc(NC(=S)NC23CC4CC(CC(C4)C2)C3)cc(C(F)(F)F)c1	-17.7%	nt	?	nt	nt
O=C(COC(=O)c1ccc(O)cc1O)c1ccc2c(c1)OCO2	7.08µM*	-0.1%	?	-10.4	2.1%
CC[C@H](C)[C@H](NC(=O)[C@H](C)NC(=O)[C@H](Cc1cnc[nH]1)NC(=O)[C@@H]1CCCN1C(=O)CNC(=O)[C@H](CC(C)C)NC(=O)[C@H](CC(C)C)NC(=O)[C@H](Cc1ccc(O)cc1)NC(=O)CNC(=O)[C@H](C)NC(=O)[C@H](CO)NC(=O)[C@H](CC(N)=O)NC(=O)[C@H](CC(C)C)NC(=O)[C@@H](NC(=O)[C@H](Cc1c[nH]c2ccccc12)NC(=O)CN)[C@@H](C)O)C(=O)N[C@@H](CC(=O)O)C(=O)N[C@@H](CC(N)=O)C(=O)N[C@@H](Cc1cnc[nH]1)C(=O)N[C@@H](CCCNC(=N)N)C(=O)N[C@@H](CO)C(=O)N[C@@H](Cc1ccccc1)C(=O)N[C@@H](CO)C(=O)N[C@@H](CC(=O)O)C(=O)N[C@@H](CCCCN)C(=O)N[C@@H](Cc1cnc[nH]1)C(=O)NCC(=O)N[C@@H](CC(C)C)C(=O)N[C@H](C(N)=O)[C@@H](C)O	-21.1%	nt	0.3%	nt	nt
COC(=O)c1cn(CCC#N)nc1-c1ccc2ccccc2c1	1.0%	6.8%	8.2%	-4.1	1.8%
CC(/C=C/C=C(C)/C=C/C(=O)O)=C\C=C\C=C(C)\C=C\C=C(C)\C=C\C(=O)O	-10.9%	nt	-5.1%	nt	nt
Cc1ccc(S(=O)(=O)N2CCCC2=O)c(C)c1N(C)S(C)(=O)=O	nt	-1.1%	nt	-3.7	7.3%
C/C(=N\NC(=O)C1(C)CC1(Br)Br)c1ccc(NC(=O)C2CCC2)cc1 (centres undefined)	2.6%	-0.2%	-20.0%	-2.8	6.51µM*
Cc1ccc(NC(=S)NC(=O)c2ccccc2)cc1NC(=S)NC(=O)c1ccccc1	1.41µM*	2.9%	7.08µM*	2.8	?
